From the supplement of paper PMC10849652 come the findings set out here.

Of roughly 7,900 targets only a part is listed; those with a hit were picked by preference. About 0.6% of all pairs of compound and target were hits.

Sequence of UniProt Q9H4I3 (Q9H4I3 whole entry, looked up): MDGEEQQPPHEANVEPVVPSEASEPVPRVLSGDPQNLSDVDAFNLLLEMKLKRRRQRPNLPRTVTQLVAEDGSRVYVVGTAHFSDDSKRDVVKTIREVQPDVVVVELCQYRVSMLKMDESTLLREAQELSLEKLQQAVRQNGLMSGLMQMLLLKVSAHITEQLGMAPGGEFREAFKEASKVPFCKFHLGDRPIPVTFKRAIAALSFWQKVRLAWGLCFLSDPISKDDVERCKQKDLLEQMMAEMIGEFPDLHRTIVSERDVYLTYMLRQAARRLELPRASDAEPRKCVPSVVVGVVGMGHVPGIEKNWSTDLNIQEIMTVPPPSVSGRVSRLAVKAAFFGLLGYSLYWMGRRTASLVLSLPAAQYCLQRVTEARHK
Sequence of UniProt P61960 (P61960 whole entry, looked up): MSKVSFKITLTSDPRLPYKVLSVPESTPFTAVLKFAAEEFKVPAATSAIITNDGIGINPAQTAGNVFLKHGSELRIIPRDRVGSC
Sequence of UniProt O60701 (O60701 whole entry, looked up): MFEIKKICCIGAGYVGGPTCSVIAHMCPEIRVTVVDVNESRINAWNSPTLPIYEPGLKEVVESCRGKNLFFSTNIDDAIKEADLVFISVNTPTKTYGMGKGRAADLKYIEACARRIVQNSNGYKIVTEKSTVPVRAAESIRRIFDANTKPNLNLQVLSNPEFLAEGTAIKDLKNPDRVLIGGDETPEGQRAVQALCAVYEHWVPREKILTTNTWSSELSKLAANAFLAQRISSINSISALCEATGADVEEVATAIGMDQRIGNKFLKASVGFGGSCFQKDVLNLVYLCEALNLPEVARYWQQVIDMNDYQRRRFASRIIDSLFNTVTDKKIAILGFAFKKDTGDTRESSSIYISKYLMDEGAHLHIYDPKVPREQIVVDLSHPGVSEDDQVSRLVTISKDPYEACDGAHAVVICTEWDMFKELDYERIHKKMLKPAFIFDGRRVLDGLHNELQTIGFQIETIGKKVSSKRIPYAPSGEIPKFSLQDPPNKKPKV
Sequence of UniProt Q9Y5K5 (Q9Y5K5 whole entry, looked up): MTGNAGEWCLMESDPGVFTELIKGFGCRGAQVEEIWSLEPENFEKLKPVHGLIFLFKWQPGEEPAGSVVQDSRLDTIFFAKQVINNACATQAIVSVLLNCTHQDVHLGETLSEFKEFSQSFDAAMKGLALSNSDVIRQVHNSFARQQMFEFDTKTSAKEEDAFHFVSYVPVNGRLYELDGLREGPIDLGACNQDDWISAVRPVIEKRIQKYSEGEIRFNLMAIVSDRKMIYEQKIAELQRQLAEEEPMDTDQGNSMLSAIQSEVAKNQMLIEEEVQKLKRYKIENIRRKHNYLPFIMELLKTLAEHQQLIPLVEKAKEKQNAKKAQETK
Sequence of UniProt Q9NQ34 (Q9NQ34 whole entry, looked up): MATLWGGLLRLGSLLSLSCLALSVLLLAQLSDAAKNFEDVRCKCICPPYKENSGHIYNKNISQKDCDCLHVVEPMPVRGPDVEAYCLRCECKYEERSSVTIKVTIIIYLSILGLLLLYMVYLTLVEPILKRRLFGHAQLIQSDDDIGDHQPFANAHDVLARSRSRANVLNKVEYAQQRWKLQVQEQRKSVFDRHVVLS
Sequence of UniProt P30291 (P30291 whole entry, looked up): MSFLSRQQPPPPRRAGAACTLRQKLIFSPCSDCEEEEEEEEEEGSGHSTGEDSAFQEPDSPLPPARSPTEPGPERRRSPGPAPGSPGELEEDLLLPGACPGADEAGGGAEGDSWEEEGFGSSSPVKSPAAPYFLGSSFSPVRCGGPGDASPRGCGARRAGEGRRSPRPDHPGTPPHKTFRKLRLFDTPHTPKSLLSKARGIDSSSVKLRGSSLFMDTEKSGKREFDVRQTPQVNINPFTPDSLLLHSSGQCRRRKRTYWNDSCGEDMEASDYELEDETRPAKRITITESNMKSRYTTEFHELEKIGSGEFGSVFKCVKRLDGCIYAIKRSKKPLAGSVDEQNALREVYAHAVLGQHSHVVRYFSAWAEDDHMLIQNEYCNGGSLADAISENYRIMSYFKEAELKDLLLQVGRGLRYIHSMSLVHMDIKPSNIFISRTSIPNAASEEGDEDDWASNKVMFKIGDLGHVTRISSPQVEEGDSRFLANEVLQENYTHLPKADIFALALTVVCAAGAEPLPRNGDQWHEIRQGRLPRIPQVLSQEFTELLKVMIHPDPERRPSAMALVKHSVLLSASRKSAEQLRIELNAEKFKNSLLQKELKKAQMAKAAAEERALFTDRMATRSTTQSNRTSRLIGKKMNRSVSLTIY
Sequence of UniProt Q9BUB7 (Q9BUB7 whole entry, looked up): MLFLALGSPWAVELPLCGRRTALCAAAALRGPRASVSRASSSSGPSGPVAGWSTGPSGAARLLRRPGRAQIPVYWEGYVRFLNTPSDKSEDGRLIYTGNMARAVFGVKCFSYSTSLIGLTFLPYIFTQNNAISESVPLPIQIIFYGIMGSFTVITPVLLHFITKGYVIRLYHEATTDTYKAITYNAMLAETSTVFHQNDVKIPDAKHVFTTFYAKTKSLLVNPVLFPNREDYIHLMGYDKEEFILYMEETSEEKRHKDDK
Sequence of UniProt Q5BJH2 (Q5BJH2 whole entry, looked up): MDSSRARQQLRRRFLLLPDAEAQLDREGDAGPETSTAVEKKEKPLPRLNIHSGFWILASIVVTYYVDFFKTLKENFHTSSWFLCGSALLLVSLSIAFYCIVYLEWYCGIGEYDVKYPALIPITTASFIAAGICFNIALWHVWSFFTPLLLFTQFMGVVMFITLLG
Sequence of UniProt Q6NXR4 (Q6NXR4 whole entry, looked up): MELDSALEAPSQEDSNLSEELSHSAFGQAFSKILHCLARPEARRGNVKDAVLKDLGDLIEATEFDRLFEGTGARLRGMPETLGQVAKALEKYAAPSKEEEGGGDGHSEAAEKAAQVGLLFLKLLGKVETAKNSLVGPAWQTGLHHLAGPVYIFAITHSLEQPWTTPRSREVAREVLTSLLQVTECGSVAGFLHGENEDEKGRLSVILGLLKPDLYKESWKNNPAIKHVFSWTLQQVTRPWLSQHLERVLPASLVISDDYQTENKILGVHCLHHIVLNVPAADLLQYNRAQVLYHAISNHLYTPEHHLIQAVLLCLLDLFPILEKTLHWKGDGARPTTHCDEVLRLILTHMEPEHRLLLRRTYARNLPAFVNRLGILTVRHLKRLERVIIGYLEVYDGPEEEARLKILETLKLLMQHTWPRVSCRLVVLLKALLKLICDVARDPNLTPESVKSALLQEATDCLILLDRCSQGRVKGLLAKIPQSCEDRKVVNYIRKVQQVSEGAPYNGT
Sequence of UniProt Q6PID6 (Q6PID6 whole entry, looked up): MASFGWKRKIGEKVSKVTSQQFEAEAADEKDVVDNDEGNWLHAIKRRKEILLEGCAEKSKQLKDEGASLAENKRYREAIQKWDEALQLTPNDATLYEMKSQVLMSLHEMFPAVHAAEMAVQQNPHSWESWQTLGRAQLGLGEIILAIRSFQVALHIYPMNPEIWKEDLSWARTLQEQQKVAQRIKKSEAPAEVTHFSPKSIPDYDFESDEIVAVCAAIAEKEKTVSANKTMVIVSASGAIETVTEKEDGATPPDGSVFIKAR
Sequence of UniProt Q8NEZ2 (Q8NEZ2 whole entry, looked up): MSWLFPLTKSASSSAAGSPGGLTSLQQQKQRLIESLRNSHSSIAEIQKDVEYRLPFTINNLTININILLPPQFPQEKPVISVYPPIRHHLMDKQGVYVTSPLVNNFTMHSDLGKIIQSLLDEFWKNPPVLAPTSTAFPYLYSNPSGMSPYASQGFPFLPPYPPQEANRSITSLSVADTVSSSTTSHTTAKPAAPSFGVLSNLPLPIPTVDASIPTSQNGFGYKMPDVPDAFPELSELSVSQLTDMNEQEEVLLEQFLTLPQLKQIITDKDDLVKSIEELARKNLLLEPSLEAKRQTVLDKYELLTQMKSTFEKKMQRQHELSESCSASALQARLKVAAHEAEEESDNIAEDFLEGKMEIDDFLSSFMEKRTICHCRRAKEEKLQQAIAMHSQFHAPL
Sequence of UniProt O95857 (O95857 whole entry, looked up): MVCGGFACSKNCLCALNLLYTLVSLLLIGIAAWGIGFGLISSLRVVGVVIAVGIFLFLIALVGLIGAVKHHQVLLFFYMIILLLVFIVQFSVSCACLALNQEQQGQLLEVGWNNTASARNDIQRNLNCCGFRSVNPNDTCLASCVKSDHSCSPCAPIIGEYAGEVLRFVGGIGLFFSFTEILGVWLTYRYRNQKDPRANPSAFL
Sequence of UniProt Q9NQZ2 (Q9NQZ2 whole entry, looked up): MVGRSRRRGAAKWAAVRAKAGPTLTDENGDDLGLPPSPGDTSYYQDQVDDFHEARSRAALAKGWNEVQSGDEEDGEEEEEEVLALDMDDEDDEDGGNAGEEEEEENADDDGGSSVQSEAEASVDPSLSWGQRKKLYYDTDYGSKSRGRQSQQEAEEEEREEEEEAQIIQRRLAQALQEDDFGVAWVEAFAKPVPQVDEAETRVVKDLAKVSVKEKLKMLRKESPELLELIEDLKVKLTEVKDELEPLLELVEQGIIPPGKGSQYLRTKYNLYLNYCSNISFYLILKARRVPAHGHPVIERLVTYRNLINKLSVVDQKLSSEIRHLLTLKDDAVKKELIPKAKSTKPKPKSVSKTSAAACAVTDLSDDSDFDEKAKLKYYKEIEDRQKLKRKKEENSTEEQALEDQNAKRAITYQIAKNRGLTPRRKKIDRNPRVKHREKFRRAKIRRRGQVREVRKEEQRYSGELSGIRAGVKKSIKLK
Sequence of UniProt Q15906 (Q15906 whole entry, looked up): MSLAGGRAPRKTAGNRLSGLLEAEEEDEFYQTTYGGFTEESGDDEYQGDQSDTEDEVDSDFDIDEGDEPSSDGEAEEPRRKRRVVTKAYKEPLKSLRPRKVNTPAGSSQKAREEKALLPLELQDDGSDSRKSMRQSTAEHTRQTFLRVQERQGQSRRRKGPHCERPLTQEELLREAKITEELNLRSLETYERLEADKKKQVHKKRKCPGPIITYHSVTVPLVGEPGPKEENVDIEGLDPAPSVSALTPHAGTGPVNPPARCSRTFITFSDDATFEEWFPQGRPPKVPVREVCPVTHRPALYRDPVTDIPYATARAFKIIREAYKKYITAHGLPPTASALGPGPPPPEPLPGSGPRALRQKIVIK

Compound in one test: CC1=NC(=CC=C1)C2=C(N=C(N2)C(C)(C)C)C3=CC4=NC=CN=C4C=C3
The experiment in a line: log2 fold change, soluble protein after heating vs DMSO (PISA); higher = thermal stabilisation; K562 cells, 10 uM, 30 min; active = over 0.2 and 3.5 SD of the protein, either way, in both replicates (recomputed). The method in brief:
(§1)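 K562 cells at 2×10^6 cells/mL were exposed to 10 μM compound for 30 min, then aliquots were heated for 3 min across 48°C-58°C, pooled, and extracted in PBS containing 0.5% NP-40 at 4°C. The supernatant after 21,000xg for 90 min was taken as soluble protein and measured by TMTpro 16plex LC-MS/MS with channel sums equalised. Thermal stability is reported relative to control samples, with values from duplicates. Fold changes are given on a log2 scale.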
Turning to UGDH (UniProt O60701), the log2 fold change is 0.083 (inactive).
Turning to TRABD (UniProt Q9H4I3), the log2 fold change is -0.133 (inactive).
Same read-out and setting: with WEE1 (UniProt P30291) the figure was -0.046 (inactive).
Still for that read-out and setting: with UCHL5 isoform 3 (UniProt Q9Y5K5) the figure was -0.213 (inactive); with UFM1 (UniProt P61960), 0.183 (inactive); with TSC2 (UniProt P49815), -0.139 (inactive).
Same read-out and setting: with TMEM9B (UniProt Q9NQ34) the figure was 0.01 (inactive); with VKORC1 (UniProt Q9BQB6), -0.325 (active).
In the case of TMEM179B (UniProt Q7Z7N9), the log2 fold change is 0.027 (inactive).

Compound in the next test: CCCCN(Cc1ccc(C(=O)NO)cc1)C(=O)Nc1ccccc1 [Nexturastat A]
Described as above. The method in brief: as §1
In the case of VPS11 (UniProt Q9H270), the log2 fold change was 0.107 (inactive).
Regarding USP3 (UniProt Q9Y6I4), the log2 fold change is 0.01 (inactive).
As to TRIM4 (UniProt Q9C037), the log2 fold change was 0.1 (inactive).
On the same count and under the same terms, to TMEM128 (UniProt Q5BJH2) belongs 0.021 (inactive); to VPS53 isoform 4 (UniProt Q5VIR6), 0.022 (inactive); to VPS37A (UniProt Q8NEZ2), -0.048 (inactive).
Still for that read-out and setting: with TUBA4A (UniProt P68366) the figure was -0.03 (inactive).
Take VDAC1 (UniProt P21796): the log2 fold change was -0.028 (inactive).
Still for that read-out and setting: with UBA52 (UniProt P62987) the figure was 0.281 (inactive); with VPS28 (UniProt Q9UK41), -0.018 (inactive); with TRMT61A (UniProt Q96FX7), 0.204 (inactive).
In the case of WNK1 isoform 7 (UniProt Q9H4A3), the log2 fold change is -0.03 (inactive).
Take TSPAN13 (UniProt O95857): the log2 fold change was -0.061 (inactive).
Regarding TTI2 (UniProt Q6NXR4), the log2 fold change is 0.113 (inactive).
Consider TTC33 (UniProt Q6PID6), for which the log2 fold change is 0.026 (inactive).
Same read-out and setting: with UTP3 (UniProt Q9NQZ2) the figure was 0.308 (inactive); with ULBP1 (UniProt Q9BZM6), 0.428 (active).
UBE3B (UniProt Q7Z3V4): the log2 fold change is 0.014 (inactive).
Still for that read-out and setting: with VPS13B (UniProt Q7Z7G8) the figure was -0.011 (inactive); with TMEM70 (UniProt Q9BUB7), -0.012 (inactive); with UBE4B isoform 4 (UniProt O95155), -0.017 (inactive).
The same measure, in the same setting: to VPS72 isoform 2 (UniProt Q15906) belongs -0.17 (inactive).
Still for that read-out and setting: to UGDH (UniProt O60701) belongs -0.064 (inactive); to TRABD (UniProt Q9H4I3), -0.03 (inactive).
In the case of UBXN8 (UniProt O00124), the log2 fold change is 0.334 (inactive).
The same measure, in the same setting: with WEE1 (UniProt P30291) the figure was 0.322 (inactive); with UCHL5 isoform 3 (UniProt Q9Y5K5), 0.07 (inactive); with UFM1 (UniProt P61960), -0.04 (inactive).
In the case of TSC2 (UniProt P49815), the log2 fold change is 0.173 (inactive).
As for TMEM9B (UniProt Q9NQ34), the log2 fold change is -0.055 (inactive).
With TMEM179B (UniProt Q7Z7N9), the log2 fold change is 0.378 (inactive).

Compound in a further test: CCCS(=O)(=O)Nc1ccc(F)c(C(=O)c2c[nH]c3ncc(-c4ccc(Cl)cc4)cc23)c1F [vemurafenib]
The description is as above. In outline:
as §1
Turning to VPS11 (UniProt Q9H270), the log2 fold change is 0.016 (inactive).
Take TXNL4B (UniProt Q9NX01): the log2 fold change is 0.453 (active).
Same read-out and setting: with USP3 (UniProt Q9Y6I4) the figure was 0.112 (inactive); with TRIM4 (UniProt Q9C037), -0.297 (inactive); with TMEM128 (UniProt Q5BJH2), -0.279 (inactive).
On to VPS53 isoform 4 (UniProt Q5VIR6), for which the log2 fold change is 0.046 (inactive).
On to VPS37A (UniProt Q8NEZ2), for which the log2 fold change was 0.128 (inactive).
The same measure, in the same setting: to TUBA4A (UniProt P68366) belongs 0.005 (inactive); to VDAC1 (UniProt P21796), 0.015 (inactive).
The same measure, in the same setting: with UBA52 (UniProt P62987) the figure was -0.212 (inactive); with VPS28 (UniProt Q9UK41), 0.041 (inactive).
Turning to UNC119B (UniProt A6NIH7), the log2 fold change is 0.023 (inactive).
TRMT61A (UniProt Q96FX7): the log2 fold change was -0.119 (inactive).
Consider WNK1 isoform 7 (UniProt Q9H4A3), for which the log2 fold change is -0.023 (inactive).
The same measure, in the same setting: to TSPAN13 (UniProt O95857) belongs 0.103 (inactive); to TTI2 (UniProt Q6NXR4), 0.047 (inactive).
Still for that read-out and setting: with TTC33 (UniProt Q6PID6) the figure was -0.07 (inactive).
With UTP3 (UniProt Q9NQZ2), the log2 fold change is 0.004 (inactive).
Still for that read-out and setting: with ULBP1 (UniProt Q9BZM6) the figure was 0.051 (inactive); with VPS13B (UniProt Q7Z7G8), 0.008 (inactive); with TMEM70 (UniProt Q9BUB7), -0.011 (inactive).
With UBE4B isoform 4 (UniProt O95155), the log2 fold change was 0.024 (inactive).
VPS72 isoform 2 (UniProt Q15906): the log2 fold change is 0.025 (inactive).
In the case of UBIAD1 (UniProt Q9Y5Z9), the log2 fold change was 0.07 (inactive).
Consider TRIM44 (UniProt Q96DX7), for which the log2 fold change was -0.005 (inactive).
Regarding UGDH (UniProt O60701), the log2 fold change was 0.043 (inactive).
Still for that read-out and setting: to TRABD (UniProt Q9H4I3) belongs 0.125 (inactive); to UBXN8 (UniProt O00124), 0.089 (inactive); to WEE1 (UniProt P30291), 0 (inactive).
Regarding UCHL5 isoform 3 (UniProt Q9Y5K5), the log2 fold change was -0.02 (inactive).
On the same count and under the same terms, with UFM1 (UniProt P61960) the figure was 0.07 (inactive); with TMEM9B (UniProt Q9NQ34), 0.013 (inactive); with VKORC1 (UniProt Q9BQB6), -0.023 (inactive).
